Binding signal data for 86 sequences are collected here from publication PMC10668032, “Altered binding affinity of SIX1-Q177R correlates with enhanced WNT5A and WNT pathway effector expression in Wilms tumor”.

In all, about 33,000 sequences were measured (“e-score”: median about -0.053, highest 2% from about 0.38 on). The entries come from a sample that favours the highest values as a whole.

The target in this assay is T1, SIX1 homeodomain (reference allele) (human, UniProt Q15475 108-198).
T1 sequence: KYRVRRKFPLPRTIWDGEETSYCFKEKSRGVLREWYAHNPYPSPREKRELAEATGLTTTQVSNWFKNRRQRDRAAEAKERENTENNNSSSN
As to the kind of experiment: universal protein binding microarray; Universal all-10-mer PBM (8x60K, AMADID 030236), 300 nM GST-tagged protein, Alexa Fluor 488 anti-GST; buffer, salt, pH and temperature not stated (as in Berger); high values mean tight binding. As to conditions: protein: ivt; tags: N-terminal GST; dsDNA, one strand shown. In short, it runs like this: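 Duplicate protein binding microarrays (universal 'all 10-mer', 8×60K format) were incubated with GST-tagged homeodomains at 300 nM final concentration. Binding was quantified as 8-mer E-scores with the Universal PBM Analysis Suite.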
On to GCATGATA, for which the binding signal amounted to 0.4269 ± 0.00375 E-score. For ACTCGATA, the binding signal was determined as 0.303 E-score. With ATTAATCG, the binding signal worked out at 0.16 ± 0.0622 E-score. GATCCGCA: the binding signal was determined as 0.411 ± 0.0362 E-score. As for AGATTGAT, the binding signal was determined as 0.221 ± 0.0674 E-score.

Take ATATCAAT: the binding signal turned out to be 0.421 ± 0.0559 E-score.

In the case of CCGATCAG, the binding signal came to 0.24 ± 0.0341 E-score. Consider GATACCCC, for which the binding signal turned out to be 0.4957 ± 0.00126 E-score. Take CGCCGATC: the binding signal was found to be 0.258 ± 0.0126 E-score.

In the case of CTCGATGA, the binding signal stood at 0.165 ± 0.00668 E-score. Regarding TAATCCAA, the binding signal turned out to be 0.1853 ± 0.00116 E-score. With CATACTCA, the binding signal came to 0.152 ± 0.0301 E-score.

Regarding ATCAACAA, the binding signal turned out to be 0.222 ± 0.0259 E-score. For the sequence ACGGTGAT, the binding signal stood at 0.181 ± 0.00713 E-score. For CTGATATA, the binding signal was determined as 0.358 ± 0.0287 E-score. With ATATTAAC, the binding signal is 0.156 ± 0.0934 E-score.

For ACGATCGG, the binding signal is 0.169 ± 0.0263 E-score. Regarding CAGGTGTC, the binding signal was determined as 0.394 ± 0.0354 E-score. In the case of ATCGTATA it was 0.324 ± 0.00599 E-score; in that of ATACAGCA, 0.221 ± 0.0273 E-score; in that of AGCGATAT, 0.42 ± 0.0465 E-score.

ATATCCAT: the binding signal worked out at 0.389 ± 0.0181 E-score. Regarding TACCCGGA, the binding signal was determined as 0.332 ± 0.00363 E-score. As to TAATGATA, the binding signal was determined as 0.36 ± 0.0576 E-score. For ATCCGGTG, the binding signal was determined as 0.405 ± 0.026 E-score. As to AATGGATC, the binding signal was 0.35 ± 0.00509 E-score. Turning to GAATGATA, the binding signal is 0.412 ± 0.066 E-score. The same measure for ATACTCGC: 0.34 ± 0.069 E-score. As to CGGATCTA, the binding signal came out at 0.318 ± 0.04 E-score. As for CGATATTC, the binding signal worked out at 0.317 ± 0.0233 E-score. AGAATCCC: the binding signal was 0.175 ± 0.0139 E-score. As to ATACGGTG, the binding signal was 0.328 ± 0.012 E-score. The same measure for AAGTATAA: 0.184 ± 0.123 E-score; for ATCAGTCA: 0.2227 ± 0.00177 E-score. In the case of CATATCGA it was 0.417 ± 0.00575 E-score.

On to GAGACGGA, for which the binding signal came out at 0.272 ± 0.0111 E-score. In the case of ATAATACA it was 0.302 ± 0.0417 E-score; in that of AGGGATCA, 0.4493 ± 0.00351 E-score; in that of GATACTGC, 0.44524 ± 0.000438 E-score.

Consider ACATCCGG, for which the binding signal was 0.174 ± 0.064 E-score.

With CCGATAGC, the binding signal is 0.329 ± 0.00875 E-score. In the case of ATCAGCCC it was 0.308 ± 0.0315 E-score.

As to AGTATCTG, the binding signal amounted to 0.317 ± 0.0419 E-score. The same measure for GAGTATTA: 0.261 ± 0.103 E-score; for CGTCGATC: 0.157 ± 0.105 E-score. The same measure for ACAATACC: 0.318 ± 0.028 E-score; for ATCAACCC: 0.3364 ± 0.0021 E-score. The same measure for ATACTGCA: 0.242 ± 0.0213 E-score. In the case of AGACCTAT, the binding signal turned out to be 0.17 ± 0.0148 E-score. The same measure for ATAGCCCC: 0.181 ± 0.0335 E-score; for AGATGAGA: 0.224 ± 0.0832 E-score. ATCGCTCA: the binding signal was determined as 0.192 ± 0.00955 E-score. The same measure for ATGAGCTC: 0.166 ± 0.0357 E-score. For the sequence CGGATGTA, the binding signal amounted to 0.151 ± 0.0426 E-score. For GATAACCA, the binding signal turned out to be 0.213 ± 0.00941 E-score. In the case of ATACTAGG it was 0.275 ± 0.02 E-score; in that of GAGATCTA, 0.172 ± 0.0177 E-score; in that of ATCCAGTC, 0.179 ± 0.0594 E-score. In the case of AGATCAGG it was 0.284 ± 0.0116 E-score; in that of GGTATTTA, 0.191 ± 0.035 E-score; in that of CCTCTAGA, 0.158 ± 0.0403 E-score.

In the case of ATCATGCA, the binding signal turned out to be 0.225 ± 0.0116 E-score. The same measure for GATAGTCC: 0.24 ± 0.023 E-score. Regarding TATATTGA, the binding signal amounted to 0.258 ± 0.0428 E-score. As for ATCCCCCC, the binding signal was determined as 0.423 ± 0.0283 E-score.

Take CTGATCGC: the binding signal was found to be 0.191 ± 0.0397 E-score. On to AATACGGA, for which the binding signal came to 0.169 ± 0.0478 E-score.

On to GAATATCA, for which the binding signal amounted to 0.366 ± 0.0771 E-score. With AATCCATA, the binding signal worked out at 0.214 ± 0.0274 E-score.

Regarding AGATCGTA, the binding signal was determined as 0.237 ± 0.00569 E-score. In the case of TAATATCA, the binding signal came out at 0.34 ± 0.0768 E-score.

On to ATTGAATA, for which the binding signal was 0.196 ± 0.0188 E-score. As to ATAATATG, the binding signal was 0.27 ± 0.0724 E-score.

In the case of GTATACAC, the binding signal was 0.371 ± 0.00578 E-score. The same measure for ATCACCCG: 0.397 ± 0.0282 E-score. Regarding ATAGTGCA, the binding signal was 0.163 ± 0.0274 E-score. In the case of ACGTATAG it was 0.189 ± 0.0603 E-score; in that of AGATCCCT, 0.292 ± 0.00813 E-score. In the case of AGCTATAT it was 0.2 ± 0.0474 E-score; in that of AAGGATAC, 0.405 ± 0.0292 E-score.

Turning to AGTATAAT, the binding signal was determined as 0.265 ± 0.0967 E-score. The same measure for CTTAGATC: 0.158 ± 0.00598 E-score; for CGATATCC: 0.476 ± 0.0109 E-score. In the case of GATCCCAC it was 0.379 ± 0.0379 E-score; in that of CCGTGATA, 0.348 ± 0.0248 E-score. In the case of CACCGGTG it was 0.196 ± 0.0172 E-score.
